In PubChem BioAssay (Tox21):
Several values for one entry are separate records, joined by “and”; a condition that tells them apart may be missing. Identical values can stand only once. A number with no mark means an inactive call. Records with an inconclusive call do not appear. A call without a number means that no potency is given here. Activity calls are given as the source filed them. The call rests on the fitted dose curve.

Tests used:
[1] = molecular target: Acetylcholinesterase (Homo sapiens) (UniProt P22303); assay: Acetylcholinesterase (AChE) small molecule antagonists: colormetric cell-based qHTS assay (AID 1347395); further: nearly all actives have a fitted effect of over 30% in size; further: potency means the concentration at half of the fitted maximal effect
Method in brief: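 In this cell-based qHTS, attached SH-SY5Y cells were treated with test chemicals for 30 min, after which acetylthiocholine hydrolysis was followed by DTNB colour development over 90 min at 37 C.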

[2] = molecular target: Acetylcholinesterase (Homo sapiens) (UniProt P22303); assay: Acetylcholinesterase (AChE) small molecule antagonists: enzyme-based qHTS assay (AID 1347397); conditions: Potency: AChE enzyme activity inhibition; outcome: AChE enzyme activity inhibition; further: nearly all actives have a fitted effect of over 55% in size; further: potency means the concentration at half of the fitted maximal effect
Method in brief: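 Enzyme inhibition was scored from DTNB-detected thiocholine formed by recombinant human AChE acting on acetylthiocholine. The 30 min compound preincubation and 10 min substrate reaction were both run at room temperature, with DMSO as vehicle control.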

[3] = molecular target: Acetylcholinesterase (Homo sapiens) (UniProt P22303); assay: Acetylcholinesterase (AChE) small molecule antagonists: fluorescence cell-based qHTS assay (AID 1347398); conditions: Potency: AChE activity; outcome: AChE activity; further: nearly all actives have a fitted effect of over 50% in size; further: potency means the concentration at half of the fitted maximal effect
Method in brief: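 Endogenous acetylcholinesterase of SH-SY5Y neuroblastoma cells is measured in situ. After overnight attachment and 30 min compound exposure, cells receive acetylthiocholine and Thiolite Green; fluorescence is read after 40 min at room temperature.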

[4] = molecular target: Acetylcholinesterase (Homo sapiens) (UniProt P22303); assay: Acetylcholinesterase (AChE) small molecule antagonists: enzyme-based qHTS assay with human liver microsomes (AID 1347399); conditions: Potency: qHTS inhibition; outcome: qHTS inhibition; further: nearly all actives have a fitted effect of over 60% in size
Method in brief: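 Recombinant human AChE (50 mU/mL in the enzyme mix) and human liver microsomes (0.25 mg/mL final) were preincubated with compound and NADPH (0.25 mg/mL final) for 30 min at 37 C. Acetylthiocholine/DTNB was then added; thiocholine was read colorimetrically after 10 min at room temperature.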

Acetylcholinesterase (Homo sapiens), sequence (P22303 whole entry, looked up): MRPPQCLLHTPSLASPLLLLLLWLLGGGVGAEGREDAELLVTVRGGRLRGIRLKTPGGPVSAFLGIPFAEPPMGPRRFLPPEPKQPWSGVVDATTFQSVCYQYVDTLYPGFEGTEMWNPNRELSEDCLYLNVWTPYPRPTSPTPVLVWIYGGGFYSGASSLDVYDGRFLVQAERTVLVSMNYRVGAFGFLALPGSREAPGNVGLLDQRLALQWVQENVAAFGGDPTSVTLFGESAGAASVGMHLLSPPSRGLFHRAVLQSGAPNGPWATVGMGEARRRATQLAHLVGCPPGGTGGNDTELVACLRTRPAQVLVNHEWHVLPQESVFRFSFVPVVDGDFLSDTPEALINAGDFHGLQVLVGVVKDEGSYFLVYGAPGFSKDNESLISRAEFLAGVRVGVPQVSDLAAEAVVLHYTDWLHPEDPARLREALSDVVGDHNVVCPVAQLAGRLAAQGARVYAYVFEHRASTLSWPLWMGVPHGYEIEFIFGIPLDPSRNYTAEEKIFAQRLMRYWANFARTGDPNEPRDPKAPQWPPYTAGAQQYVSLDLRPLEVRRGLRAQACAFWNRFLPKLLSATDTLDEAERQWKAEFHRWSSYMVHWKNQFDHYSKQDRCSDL

Row | Compound | Potency [1] | Potency [2] | Potency [3] | Potency [4] | activity, negative = inhibition [1] | activity change, negative = inhibition [2] | activity change, negative = inhibition [3] | activity change, negative = inhibition [4]
1 | CC(C)CCOCCC(C)C | inactive | inactive | inactive | inactive | – | – | – | –
2 | CN(C)CCN1CCOCC1 | inactive | inactive | inactive | inactive | – | – | – | –
3 | CC1=CC(C)C(C=O)C(C)C1 (stereo not given) | inactive | inactive | inactive | inactive | – | – | – | –
4 | CCCCNCC | inactive | inactive | inactive | inactive | – | – | – | –
5 | CCCCN1C(=O)c2ccccc2C1=O | inactive | inactive | inactive | inactive | – | – | – | –
6 | CCCCCCCCCCCCCCCCCCOCCO | – | – | – | – | 0.0969% [at 23.6 µM] | 1.34% [at 23.6 µM] | -1.79% [at 23.8 µM] | 0.112% [at 23.6 µM]
7 | CC(C=O)c1ccccc1 (stereo not given) | inactive | inactive | inactive | inactive | – | – | – | –
8 | CC1=C(/C=C/C(C)=C/C=C/C(C)=C/C(=O)Nc2ccc(O)cc2)C(C)(C)CCC1 | inactive | inactive | 13.8 µM (active) | inactive | – | – | – | –
9 | CC(CNC1CCCCC1)OC(=O)c1ccccc1 (stereo not given) | inactive | inactive | inactive | inactive | – | – | – | –
10 | Cc1c(C)c2c(c(C)c1O)CCC(C)(COc1ccc(CC3SC(=O)NC3=O)cc1)O2 (stereo not given) | inactive | inactive | inactive | inactive | – | – | – | –
11 | c1ccc(CSCc2ccccc2)cc1 | inactive | inactive | inactive | inactive | – | – | – | –
12 | OC[C@@H](O)[C@@H](O[C@@H]1O[C@H](CO)[C@H](O)[C@H](O)[C@H]1O)[C@H](O)[C@@H](O)CO | inactive | inactive | inactive | inactive | – | – | – | –
13 | CCCSSCCC | inactive | inactive | inactive | inactive | – | – | – | –
14 | CC(CCc1ccc(O)cc1)NCCc1ccc(O)c(O)c1 (stereo not given) | inactive | inactive | inactive | inactive | – | – | – | –
15 | CC(NCCC(c1ccccc1)c1ccccc1)c1ccccc1 (stereo not given) | inactive | inactive | inactive | inactive | – | – | – | –
16 | C/C=C/C(=O)CCCC | inactive | inactive | inactive | inactive | – | – | – | –
17 | C[C@](N)(Cc1ccc(O)cc1)C(=O)O | – | – | – | – | -0.0506% [at 10.5 µM] | 0.139% [at 10.5 µM] | 3.21% [at 10.5 µM] | -2.1% [at 10.5 µM]
18 | CC(CCc1ccccc1)NCC(O)c1ccc(O)c(C(N)=O)c1 (stereo not given) | inactive | inactive | inactive | inactive | – | – | – | –
19 | CC1(C)CO[C@@H](CC(=O)O)CN1 | inactive | inactive | inactive | inactive | – | – | – | –
20 | COC(=O)Nc1ccc(Cl)c(Cl)c1 | inactive | inactive | inactive | inactive | – | – | – | –

Row | Compound | Potency [1] | Potency [2] | Potency [3] | Potency [4] | activity, negative = inhibition [1] | activity change, negative = inhibition [2] | activity change, negative = inhibition [3] | activity change, negative = inhibition [4]
21 | CCCCCCCCCCCCCCCC[N+](C)(C)CC | inactive | 71.2 µM (active) | 63.5 µM (active) and 38.9 µM (active) | inactive | – | – | – | –
22 | C=CC(=O)OCC(C)OCC(C)OCC(C)OC(=O)C=C (stereo not given) | inactive | inactive | inactive | inactive | – | – | – | –
23 | C=C(C)C(=O)OCCC(C)OC(=O)C(=C)C (stereo not given) | inactive | inactive | inactive | inactive | – | – | – | –
24 | O=C1CC2CC1C1CCCC21 (stereo not given) | inactive | inactive | inactive | inactive | – | – | – | –
25 | CCCCCCCCOc1ccc(C(=O)O)cc1 | inactive | inactive | inactive | inactive | – | – | – | –
26 | CC(=O)CC(=O)Nc1ccc(S(=O)(=O)O)cc1 | inactive | inactive | inactive | inactive | – | – | – | –
27 | CN(C)N=Nc1ccccc1 | inactive | inactive | inactive | inactive | – | – | – | –
28 | CC1(C)C2=CCCC(C)(C)[C@]23CC[C@H]1C3 | inactive | inactive | inactive | inactive | – | – | – | –
29 | Cc1ccc(Cl)c(Nc2ccccc2C(=O)O)c1Cl | inactive | inactive | inactive | inactive | – | – | – | –
30 | C=C(C)C(=O)OCC(C)C | inactive | inactive | inactive | inactive | – | – | – | –
31 | O=C(c1ccccc1)c1ccc(O)cc1O | inactive | inactive | inactive | inactive | – | – | – | –
32 | OC1CCCc2ccccc21 (stereo not given) | inactive | inactive | inactive | inactive | – | – | – | –
33 | CC(C)C(=O)Nc1ccc([N+](=O)[O-])c(C(F)(F)F)c1 | inactive | inactive | inactive | inactive | – | – | – | –
34 | CCCCCCCCCCCCCC | inactive | inactive | inactive | inactive | – | – | – | –
35 | CC(CO)Oc1ccccc1 (stereo not given) | inactive | inactive | inactive | inactive | – | – | – | –
36 | CSc1ccc(O)cc1C | inactive | inactive | inactive | inactive | – | – | – | –
37 | O=Cc1ccccc1Cl | inactive | inactive | inactive | inactive | – | – | – | –
38 | Nc1ccc(S(=O)(=O)c2ccc(N)cc2)cc1 | inactive | inactive | inactive | inactive | – | – | – | –
39 | C=CC(=O)OCC1CC2CC1C1CCC(COC(=O)C=C)C21 (stereo not given) | inactive | inactive | inactive | inactive | – | – | – | –
40 | Cc1ccc(Br)cc1 | inactive | inactive | inactive | inactive | – | – | – | –

Row | Compound | Potency [1] | Potency [2] | Potency [3] | Potency [4] | activity, negative = inhibition [1] | activity change, negative = inhibition [2] | activity change, negative = inhibition [3] | activity change, negative = inhibition [4]
41 | CN(C)CCCN(C)CCCN(C)C | inactive | inactive | inactive | inactive | – | – | – | –
42 | CC(=O)N1C[C@H](O)C[C@H]1C(=O)O | inactive | inactive | inactive | inactive | – | – | – | –
43 | CC1(C)[C@@H]2CC[C@@]1(C)C(=O)C2 | inactive | inactive | inactive | inactive | – | – | – | –
44 | C[C@@H](O)[C@H]1C(=O)N2C(C(=O)O)=C(S[C@@H]3CN[C@H](C(=O)N(C)C)C3)[C@H](C)[C@H]12 | inactive | inactive | inactive | inactive | – | – | – | –
45 | COc1ccc(/C(C)=C/C(=O)O)c(OC)c1 | inactive | inactive | inactive | inactive | – | – | – | –
46 | CC(=O)c1c(C)c([N+](=O)[O-])c(C(C)(C)C)c([N+](=O)[O-])c1C | 79.6 µM (active) | inactive | inactive | inactive | – | – | – | –
47 | NC(N)=S | inactive | inactive | inactive | inactive | – | – | – | –
48 | Cc1ccc(OC(=O)CC(C)C)cc1 | inactive | inactive | inactive | inactive | – | – | – | –
49 | C#C[C@]1(O)CC[C@H]2[C@@H]3CCc4cc(OC)ccc4[C@H]3CC[C@@]21C | inactive | inactive | inactive | inactive | – | – | – | –
50 | CC(=O)NNC(C)=O | inactive | inactive | inactive | inactive | – | – | – | –
51 | O=C(O)c1ccccc1C(=O)OCc1ccccc1 | inactive | inactive | inactive | inactive | – | – | – | –
52 | CCCCCCC(O)CCOC(C)=O (stereo not given) | inactive | inactive | inactive | inactive | – | – | – | –
53 | O=C(O)CCc1nc2ccccc2[nH]1 | inactive | inactive | inactive | inactive | – | – | – | –
54 | CNS(=O)(=O)Cc1ccc2[nH]cc(CCN(C)C)c2c1 | inactive | inactive | inactive | inactive | – | – | – | –
55 | COCCOCCOCCOC | inactive | inactive | inactive | inactive | – | – | – | –
56 | NS(=O)(=O)c1cc2c(cc1Cl)CN(C1CCCCC1)C2=O | inactive | inactive | inactive | inactive | – | – | – | –
57 | Cc1cc(C(=O)O)ccc1[N+](=O)[O-] | inactive | inactive | inactive | inactive | – | – | – | –
58 | C#C[C@]1(O)CC[C@H]2[C@@H]3CCc4cc(O)ccc4[C@H]3CC[C@@]21C | inactive | inactive | inactive | inactive | – | – | – | –
59 | O=c1[nH]cnc2c1ncn2[C@H]1CC[C@@H](CO)O1 | inactive | inactive | inactive | inactive | – | – | – | –
60 | CC(COc1ccc(C(C)(C)C)cc1)OS(=O)OCCCl (stereo not given) | inactive | inactive | inactive | inactive | – | – | – | –
